# Measurements taken from PubChem BioAssay (NCATS).
# Records with an inconclusive call do not appear. A number with no mark means an inactive call. Calls of active or inactive are those of the source. Calls come from the whole dose curve; as a rule, active = well fitted cell-killing curve with a large enough effect; inconclusive = small, poorly fitted or top-dose-only effect; inactive = flat fitted curve, though single readings scatter.
# Experiment: qHTS of pediatric cancer cell lines to identify multiple opportunities for drug repurposing: Primary screen for DAOY cells (AID 1347090); note: nearly all actives have a fitted effect of over 55% in size
# Settings: DAOY medulloblastoma viability, CellTiter-Glo luminescence, 48 h; series mostly up to 46 µM; activity change, negative = cytotoxic: at the top concentration
# Text: Drug repurposing or repositioning has been offered as a strategy for drug development in oncology programs. This approach has special potential for childhood cancers and other rare or orphan diseases, where the expected return on new drug development has been a disincentive to pharmaceuticals.
# In this project we exploit the poly-pharmacology of drugs to discover new indications via phenotypic screening of a panel of 19 well-characterized cell lines derived from solid tumors seen in children and adolescents. The goal is to identify approved drugs with previously unrecognized anticancer properties that has the potential to reveal new mechanisms and biological processes involved in carcinogenesis or drug resistance. We employed a titration-based paradigm (quantitative high-throughput screening or qHTS), where all compounds were tested at multiple concentrations for their effect on cell viability. Concentration-response curves (CRCs) were derived directly from the primary screen, and both potency and efficacy values were used to identify compounds with robust bioactivity profiles. We screened the NIH Chemical Genomics Center (NCGC) Pharmaceutical Collection (NPC) and Mechanism Interrogation Plate (MIPE) small molecule collections of approved and investigational compounds against these cell lines; and measured metabolically active cells after 48 hours of compound treatment as a proxy for cell viability.
# Assay Submitter: Nathalia J. Martinez, National Center for Advancing Translational Sciences, National Institutes of Health, Rockville, MD, USA; email: natalia.martinez@nih.gov
# [1] Shen, M et al. Quantitative high-throughput phenotypic screening of pediatric cancer cell lines identifies multiple opportunities for drug repurposing. Oncotarget 2017 Dec 19;9(4):4758-4772. PMID 29435139.
# The cells were obtained from University of North Carolina (UNC), Pediatric Preclinical Testing Program (PPT), and Coriell Institute (CI).
# qHTS cell viability assay:
# Cells were assayed in growth media at a density of 500-1,000 cells/well. Five microliters of cells were dispensed into 1,536-well, white, solid-bottom, TC-treated plates (Greiner Bio One) using a multidrop dispenser and incubated at 37 degrees C, 5% CO2, under a humidified atmosphere for 5 hours. Twenty-three nanoliters of compounds and controls (neutral control DMSO or positive control bortezomib at final concentration of 2.3 µM) were subsequently transferred by Kalypsys pintool. For primary screens, the MIPE collection was tested at 11-point dilutions (final concentrations range from 0.78 nM to 46 µM) and the NPC collection at 8-point dilutions (final concentrations range from 0.59 nM to 46 µM). Compounds tested in follow-up screens were assayed at 11-point dilutions. Cells were incubated for 48 hours, followed by addition of 3 uL of CellTiter-Glo (Promega). After a 15 min incubation at room temperature, samples were analyzed for luminescence intensity using a ViewLux High-throughput CCD imager equipped with clear filters.
# Potency is the fitted concentration of half-maximal effect.
SMILES,"activity change, negative = cytotoxic",Potency
Cc1[nH]cnc1-c1ccc(Cl)cc1,-8.18%,–
CCCc1c2oc(C(=O)O)cc(=O)c2cc2c(=O)cc(C(=O)O)n(CC)c12,8.85%,–
CCC(=O)O[C@]1(C(=O)COC)[C@@H](C)C[C@H]2[C@@H]3CCC4=CC(=O)C=C[C@]4(C)C3(F)[C@@H](O)C[C@@]21C (stereo not given in full),1.41%,–
O=C(O)Cn1c(=O)n(Cc2ccc(Br)cc2F)c(=O)c2ccc(Cl)cc21,2.2%,–
CCC[C@H](N[C@@H](C)C(=O)N1[C@H](C(=O)O)C[C@@H]2CCCC[C@@H]21)C(=O)OCC,-14%,–
CCCC(=O)Nc1ccc(O)c(C(C)=O)c1,5.29%,–
C[C@@H]1C[C@H]2[C@@H]3CCC4=CC(=O)C=C[C@]4(C)[C@@]3(F)[C@@H](O)C[C@]2(C)[C@@]1(O)C(=O)COC(=O)c1ccncc1,-2.47%,–
COC(=O)C1=C(C)NC(C)=C(C(=O)OCCc2ccc(N3CCN(C(c4ccccc4)c4ccccc4)CC3)cc2)C1c1cccc([N+](=O)[O-])c1 (stereo not given),4.41%,–
CCCC(CCC)(C(=O)OCC)C(=O)OCC,0.901%,–
NS(=O)(=O)c1cc(C(=O)NN2C[C@H]3[C@H]4CCC(C4)[C@H]3C2)ccc1Cl,2.47%,–
CCCC(=O)OCOC(=O)C1=C(C)NC(C)=C(C(=O)OC)C1c1cccc(Cl)c1Cl (stereo not given),2.37%,–
CN1N=C(C(N)=O)CCC1=O,-0.324%,–
C=CCOc1cc(Cl)ccc1C(=O)NCCN(CC)CC,7.48%,–
O=C(OCC1(COC(=O)c2cccnc2)CCCC(COC(=O)c2cccnc2)(COC(=O)c2cccnc2)C1O)c1cccnc1,3.55%,–
CCCCC(=O)OCC(=O)[C@H]1[C@H](C)C[C@H]2[C@@H]3C[C@H](F)C4=CC(=O)C=C[C@]4(C)[C@@]3(F)[C@@H](O)C[C@@]21C,0.121%,–
CCOC(=O)N1CCC(Nc2ccc(Cl)cc2N)CC1,-26.2%,–
CNC[C@H](O)[C@@H](O)[C@H](O)[C@H](O)CO,3.9%,–
CC(=O)OCC(=O)Nc1cc(C#N)cc(NC(=O)COC(C)=O)c1Cl,7.95%,–
O=C(Oc1ccccc1)c1cccc(C(=O)Oc2ccccc2)c1,11.7% [at 92.7 µM],–
CC(C)C[C@@H]1[C@H](c2ccccc2)OC(=O)N1CCCN1CCCCCC1,-2.36%,–

SMILES,"activity change, negative = cytotoxic",Potency
C[N+]1(CC2COC(c3ccccc3)(c3ccccc3)O2)CCCCC1 (stereo not given),-12.8% [at 16.1 µM],–
CC(C)C(=O)Nc1cccc(C2CN3CCSC3=N2)c1 (stereo not given),0.908%,–
COc1ccccc1OCC1CNC(=O)O1 (stereo not given),7%,–
Nc1nnnn1-c1ccccc1,-0.855%,–
C1N2CN3CN1CN(C2)C3,3.01%,–
Fc1ccc(C(c2ccc(F)cc2)N2CCNCC2)cc1,9.67%,–
CCCCCCCCCCCCCCCC[n+]1ccccc1,–,16.8 µM (active)
CC1CN(c2cc3c(cc2F)c(=O)c(C(=O)O)cn3-c2ccc(F)cc2F)CCN1 (stereo not given),0.682% [at 4.84 µM],–
CN1CCC(=C2c3ccccc3CCc3cccnc32)CC1,10.1%,–
CN1CC(=O)N2[C@H](c3ccc4c(c3)OCO4)c3[nH]c4ccccc4c3C[C@@H]2C1=O,0.35%,–
COc1ccc2c(c1)c(CC(=O)OC/C=C(\C)CC/C=C(\C)CCC=C(C)C)c(C)n2C(=O)c1ccc(Cl)cc1,-4%,–
C[C@H](N)C(=O)N[C@@H](C)C(=O)NC1[C@H]2CN(c3nc4c(cc3F)c(=O)c(C(=O)O)cn4-c3ccc(F)cc3F)C[C@@H]12 (stereo not given in full),-17.4%,–
NS(=O)(=O)c1cc2c(cc1Cl)CN(C1CCCCC1)C2=O,1.21%,–
CC(=O)OCC(=O)[C@@]1(O)CCC2C3CCC4=CC(=O)CC[C@]4(C)C3[C@@H](O)C[C@@]21C (stereo not given in full),-6.38%,–
Nc1nc2ccccc2n1Cc1ccc(F)cc1,-8.19%,–
CC(C)(c1ccc(O)cc1)c1ccc(O)cc1,-15.6% [at 92.7 µM],–
CN(C)CCN(Cc1ccsc1)c1ccccn1,2.71%,–
COC(=O)c1c(Cl)c(Cl)c(C(=O)OC)c(Cl)c1Cl,-8.82% [at 92.7 µM],–
O=C(CCC1CCN(Cc2ccccc2)CC1)c1ccc2c(c1)NCCCC2,0.523%,–
CC1CC(=O)NN=C1c1ccc(NCC(C)(C)NCC(O)COc2cc(Cl)ccc2C#N)cc1 (stereo not given),5.93%,–
